Drawing on PubChem BioAssay (NCI), this text covers growth inhibition for 18 compounds.

About 79,000 compounds went through this panel and 15% of them were active in at least one assay; those are over-represented in the sample as a whole. A number with no mark means an inactive call. Cut-off read from the data, not from the text of the source: active = growth inhibition above about 70%; inactive = the rest.

This experiment in a line: NCI Yeast Anticancer Drug Screen. Data for the sgs1 mgt1 strain (AID 161).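 Note: 0% = growth of cultures given vehicle only.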 The following applies: S. cerevisiae sgs1 mgt1 strain, at 50.0 µM, active compounds read high. In a few lines: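 Test agents were incubated with a DNA-repair-mutant yeast strain. Growth was then read and compared against vehicle-treated controls.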
Turning to `Oc1cccc(NCNC2Nc3ccccc3N2)c1`, the growth inhibition is -1.4%.
With `CCCCCCC1CCC(=O)CC1` the figure was -14.6%.
Under `CCOS(=O)(=O)CC(C)C(C)C` (stereo not drawn) stands -7.8%.
With `O=c1[nH]/c(=C/c2ccc3c(c2)OCO3)c(=O)[nH]/c1=C/c1ccc2c(c1)OCO2` the figure was -22.8%; with `Nc1nc(C(=O)O)c(N=Nc2ccccc2)c(=O)[nH]1`, 7.35%.
For the compound `COc1ccc2c(c1)CCC1=C2CC2C(=O)C1(C)CCC2(C)OC(C)=O` (stereo not drawn), the growth inhibition was -1.3%.
On to `COc1ccc(-c2cc(=O)c3cc(C)c(C)c(C#N)c3o2)cc1`, for which the growth inhibition was -35.8%.
Under `CCC(C(=O)O)C(=O)O` stands -23.7%; under `O=C(Nc1cc(C(F)(F)F)ccc1Cl)c1ccccc1F`, -6.95%; under `Nc1nc(-c2ccccc2)cc(-c2cc(Cl)ccc2O)n1`, -3.1%.
Take `O=C1NC(Cc2ccc(O)cc2)C(=O)N1c1ccccc1O` (stereo not drawn): the growth inhibition was 5.35%.
With `CC1=NN(C(=O)c2ccc(Cl)cc2)C(=O)/C1=C/c1ccco1` the figure was -22.6%; with `CC1CCC2C(C)C3C(CC4C5CC=C6CC(O)CCC6(C)C5CCC43C=O)N2C1` (stereo not drawn), 24.9%.
Under `ClC(c1ccccc1)c1cccc2ccccc12` (stereo not drawn) stands 7.7%; under `O=C(O)CNc1ncnc2[nH]ncc12`, 2.85%.
As to `C=C(CN(CC)CC)C1(c2ccccc2)CC2(CCCC2)C(=O)O1` (stereo not drawn), the growth inhibition was 1.15%.
Turning to `CCOC(=O)c1c(C)c2c(n1C)CCC(C(=O)OCC)C2=O` (stereo not drawn), the growth inhibition is 10.3%.
Under `O=C(NNC(O)C(F)(F)F)c1ccccc1` (stereo not drawn) stands 10.1%.
